High-throughput results from PubChem BioAssay.
Compounds with a hit are over-represented: about 2% of the library has one in this group of screens.
Rev-erbA mod: modulators of Rev-erb alpha DNA binding, primary screen, biochemical, FITC-DNA, fluorescence polarization, uHTS; Nuclear receptor subfamily 1 group D member 1 (Homo sapiens), P20393; Rev-erbα–FITC-DNA binding, 90 min; activity, % at 10 µM; hit rate 0.79% among 370,000;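 active = activity above about 14%, limit read from the data; passing the limit was not always enough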
PG9 Ab binder: binders of HIV-1 gp120 antibody PG9, primary screen, biochemical, TR-FRET. AID 624416, 2012. inhibition, % at 6.7 µM. HIV-1 gp120 / PG9 antibody interaction. TR-FRET gp120-PG9 antibody binding. hit rate 0.43% among 360,000; in the data active = inhibition above about 8.5%
Granule exo inh: LAMP-1 surface exposure blockers, TALL-104 cells – cell-based, flow cytometry, MLPCN library, primary screen. hit rate 0.66% among 360,000. TALL-104 LAMP-1 surface exposure; cells stimulated with thapsigargin and PMA. AID 651702, 2012. inhibition, % at 10 µM;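 active = inhibition above about 55%, limit read from the data; inconclusive = no clear call, values can overlap the other calls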
ABCB6 inh 2: ABCB6 transporter inhibitors, primary screen, K562-ABCB6 cells, flow cytometry, MLPCN library; AID 602162, 2011; ATP-binding cassette sub-family B member 6 (Homo sapiens), Q9NP58; K562-ABCB6 porphyrin accumulation, 1 h; stronger effect = lower value; hit rate 0.19% among 360,000; fluorescence ratio to DMSO, % at 10 µM;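 active = fluorescence ratio to DMSO below 75%, the collection mean minus 3 SD; inconclusive = too few cells collected in the well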;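 note: signal is porphyrin accumulated inside mitochondria; lower ratio means ABCB6 inhibition with less porphyrin fluorescence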
VLA-4 inh: inhibition in human VLA-4 binding assay, primary screen, VLA-4 allosteric modulator project, MLPCN library, flow cytometry, VLA-4 expressing cells; Integrin alpha-4 (Homo sapiens), P13612; ligand binding flow cytometry; inhibition, % (about 7 µM as worked out from the volumes in the protocol); hit rate 0.2% among 330,000; in the data active = inhibition above about 50%
Target sequence (P13612 whole entry, looked up): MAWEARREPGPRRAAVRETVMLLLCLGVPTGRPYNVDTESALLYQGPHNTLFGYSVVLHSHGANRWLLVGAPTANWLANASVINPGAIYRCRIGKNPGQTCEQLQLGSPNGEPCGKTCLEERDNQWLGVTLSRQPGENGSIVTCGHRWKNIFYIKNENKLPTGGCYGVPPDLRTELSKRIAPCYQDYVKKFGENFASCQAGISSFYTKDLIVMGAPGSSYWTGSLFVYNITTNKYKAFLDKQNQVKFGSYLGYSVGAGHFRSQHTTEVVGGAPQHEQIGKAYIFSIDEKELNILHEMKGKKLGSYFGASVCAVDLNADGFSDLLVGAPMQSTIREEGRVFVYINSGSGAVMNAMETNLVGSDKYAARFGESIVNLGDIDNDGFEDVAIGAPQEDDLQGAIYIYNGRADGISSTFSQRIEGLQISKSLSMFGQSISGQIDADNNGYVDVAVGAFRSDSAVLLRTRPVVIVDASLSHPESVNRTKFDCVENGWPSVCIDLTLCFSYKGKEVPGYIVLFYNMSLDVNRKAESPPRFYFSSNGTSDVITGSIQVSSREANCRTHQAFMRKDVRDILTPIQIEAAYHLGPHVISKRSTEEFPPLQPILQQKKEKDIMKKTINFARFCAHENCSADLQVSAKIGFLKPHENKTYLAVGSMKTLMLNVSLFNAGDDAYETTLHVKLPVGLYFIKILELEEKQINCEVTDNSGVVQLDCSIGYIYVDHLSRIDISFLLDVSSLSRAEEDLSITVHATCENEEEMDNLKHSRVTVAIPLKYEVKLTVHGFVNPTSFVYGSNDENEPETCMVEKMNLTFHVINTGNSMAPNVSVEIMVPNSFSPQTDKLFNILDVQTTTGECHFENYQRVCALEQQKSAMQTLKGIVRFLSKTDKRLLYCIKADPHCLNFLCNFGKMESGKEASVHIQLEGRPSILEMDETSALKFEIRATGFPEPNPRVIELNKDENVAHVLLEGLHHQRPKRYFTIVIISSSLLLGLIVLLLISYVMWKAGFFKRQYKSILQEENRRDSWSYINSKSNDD
PG9 bind confirm: binders of anti-gp120 antibody PG9, confirmation, biochemical, TR-FRET | shares compounds with PG9 Ab binder | TR-FRET PG9 antibody binding | inhibition, % at 6.7 µM | hit rate 90% among 1,500 | AID 651571, 2012; in the data active = inhibition above about 9%
PGV04 counter: binders of control antibody PGV04, counter-screen for PG9 antibody binder project, biochemical, TR-FRET, distinct HIV envelope site. hit rate 95% among 1,500. TR-FRET PGV04 antibody-gp120 binding. shares compounds with PG9 Ab binder. inhibition, % at 6.7 µM. AID 651604, 2012; in the data active = inhibition above about 9.5%
PG9 bind DR: small-molecule binders of antibody PG9, dose response, biochemical, TR-FRET, HIV-1 gp120 antibody | shares compounds with PG9 Ab binder | TR-FRET PG9 antibody-gp120 binding inhibition | IC50, µM | 95 tested, under 10 active | AID 651848, 2012; in the data active = IC50 below about 10 µM
PGV04 binding DR: binders of control antibody PGV04, dose response, counter-screen for PG9 antibody binder project, biochemical, TR-FRET, distinct HIV envelope site; shares compounds with PG9 Ab binder; TR-FRET binding to control antibody PGV04; IC50, µM; hit rate 20% among 95; AID 651937, 2012
PG126 binding DR: binders of control antibody PG126, dose response, counter-screen for PG9 antibody binder project, biochemical, TR-FRET, distinct HIV envelope site; shares compounds with PG9 Ab binder; TR-FRET binding to antibody PG126, counterscreen; IC50, µM; hit rate 20% among 95
Of the large screens only hits and unclear results are named; the others gave an inactive call (follow-up assays come after a bar, where shown). Cut-off read from the data, not from the text of the source, unless noted: active = IC50 below about 9 µM; inactive = the rest.

CCOc1ccc(NC(=O)CN2C(=O)c3cccc4cccc2c34)cc1	none (no result: Granule exo inh, ABCB6 inh 2, VLA-4 inh)
COc1ccc(-c2nnc3c4ccccc4c(C)nn23)cc1S(=O)(=O)N1CCN(CCO)CC1	none
O=C(C1=C(O)C(=O)N(CCN2CCOCC2)C1c1cccc(Br)c1)c1cc2ccccc2o1 (stereo not drawn)	PG9 Ab binder 23 | PG9 bind confirm 34 | PGV04 counter 43
Cc1nn(C)c(C)c1NC(=O)CSc1nc(C2CC2)nc2c1cnn2-c1ccccc1	PG9 Ab binder 13 | PG9 bind confirm 43 | PGV04 counter 74
COc1cc2cc(CN(C(=O)NC3CCCCC3)C3CCCC3)c(=O)[nH]c2cc1OC	none
CC(=O)Nc1ccc(NC(=O)CNC(=O)c2sc3ccccc3c2Cl)cc1	none
Cn1c(SCC(=O)NCc2ccccc2)nc2c([nH]c3ccccc32)c1=O	none (no result: Rev-erbA mod, PG9 Ab binder, Granule exo inh, ABCB6 inh 2)
Cc1ccc(S(=O)(=O)c2c(N)n(CCN3CCOCC3)c3nc4ccccc4nc23)cc1C	PG9 Ab binder 26 | PG9 bind confirm 17 | PGV04 counter 29
Cc1nc2ccccc2nc1CSc1nncs1	PG9 Ab binder 9.8 | PG9 bind confirm inactive | PGV04 counter inactive
Cc1noc(C)c1NC(=O)Nc1ccc2c(c1)C(=O)N(C)[C@H]1CC[C@H](CC(=O)NCc3ccc(Cl)cc3)O[C@@H]1CO2	none (no result: PG9 Ab binder, Granule exo inh, ABCB6 inh 2, VLA-4 inh)
COc1ccc(-c2cc(-c3nnc(SCC(=O)Nc4ccc(-c5nc6ccc(C)cc6s5)cc4)n3N)[nH]n2)cc1	none (no result: PG9 Ab binder, Granule exo inh, ABCB6 inh 2, VLA-4 inh)
CCn1c(SCC(=O)Nc2nc3ccccc3s2)nnc1-c1ccc(Br)cc1	PG9 Ab binder 21 | PG9 bind confirm 23 | PGV04 counter 35
COc1ccccc1C1C(C(=O)c2cc3ccccc3o2)=C(O)C(=O)N1CCN(C)C (stereo not drawn)	PG9 Ab binder 13, Granule exo inh inconclusive | PG9 bind confirm 24 | PGV04 counter 34
O=C(Nc1nccs1)c1cc2sccc2n1Cc1ccc(F)cc1	PG9 Ab binder 9.4 | PG9 bind confirm 15 | PGV04 counter 19
COC(=O)C1CN(Cc2ccc(OC)cc2)CCS(=O)(=O)N1Cc1ccc(F)cc1 (stereo not drawn)	none (no result: PG9 Ab binder, Granule exo inh, ABCB6 inh 2, VLA-4 inh)
CN1Cc2c(N3CCOCC3)nc3sc(C#N)c(N)c3c2CC1(C)C	none
COc1cc(OC)c(C2Nc3cccc4cccc(c34)N2)c(OC)c1	PG9 Ab binder 12, Granule exo inh 76 | PG9 bind confirm inactive | PGV04 counter 12
Cc1cc2cc3c(cc2nc1SCC(=O)OC(C)C)OCCO3	PG9 Ab binder 17 | PG9 bind confirm 23 | PGV04 counter 26
Cc1ccc(-c2c(C(=O)Nc3ccccc3C)c(C)[nH]c(=S)c2C#N)o1	PG9 Ab binder 15 | PG9 bind confirm 11 | PGV04 counter 11
COc1ccc(-c2nnc(SCC(=O)N/N=C(\C)c3ccc(-c4ccccc4)cc3)n2-c2ccc(C)cc2)cc1	none (no result: PG9 Ab binder, Granule exo inh, ABCB6 inh 2, VLA-4 inh)
CCN(CC)CCN1C(=O)C(O)=C(C(=O)c2cc3ccccc3o2)C1c1cccnc1 (stereo not drawn)	PG9 Ab binder 24 | PG9 bind confirm 36 | PGV04 counter 46
CCOc1ccc(/C(O)=C2/C(=O)C(=O)N(CCOCCO)C2c2ccccc2)cc1 (stereo not drawn)	none
CC(C)CN1C[C@@H]2CSCCS(=O)(=O)N2C1=O	none (no result: PG9 Ab binder, Granule exo inh, ABCB6 inh 2, VLA-4 inh)
CCc1nnc(NC(=O)Cc2ccc(OCc3c(C)noc3C)cc2)s1	PG9 Ab binder 19 | PG9 bind confirm 19 | PGV04 counter 42
O=C1NN(c2cccc(Br)c2)C(=O)/C1=C/c1cccs1	none
CCOC(=O)CCc1c(C)c(C#N)c2nc3ccccc3n2c1-n1cnc2ccccc21	PG9 Ab binder 17 | PG9 bind confirm 22 | PGV04 counter 27
Cc1ccc(/C=C/c2nc3ccccc3c(=O)[nH]2)cc1	PG9 Ab binder 31 | PG9 bind confirm 40 | PGV04 counter 47
Cc1cnc(CN2CCc3c([nH]c4ccccc34)C2CC(C)C)[nH]1 (stereo not drawn)	none
Cc1ccc(C2C(C#N)=C(N)SC(N)=C2C#N)cc1	PG9 Ab binder 13 (no result: VLA-4 inh) | PG9 bind confirm inactive | PGV04 counter inactive
COCc1cc(N2CCN(C(=O)OC(C)(C)C)C[C@H]2C)ccc1N1CC[C@H](O)C1	none (no result: Granule exo inh, ABCB6 inh 2, VLA-4 inh)
CCC(C)Nc1nc2c(c(=O)n(C)c(=O)n2C)n1Cc1ccc(Cl)cc1 (stereo not drawn)	none
CC(C)CC[n+]1ccn(-c2nc3ccccc3nc2[N-]S(=O)(=O)c2ccccc2)c1	none
CCN(C[C@H]1[C@@H](c2ccc(C3=CCCC3)cc2)[C@H](CO)N1C(=O)c1cccnc1)S(=O)(=O)c1ccccc1[N+](=O)[O-]	none (no result: PG9 Ab binder, Granule exo inh, ABCB6 inh 2, VLA-4 inh)
O=C(O)c1cc(-c2ccco2)nc2ccc(Br)cc12	PG9 Ab binder 25 | PG9 bind confirm 45 | PGV04 counter 58
N#Cc1c2n(c3c(=O)n(CC(=O)c4ccc(Br)cc4)cnc13)CCCC2	none
c1ccc(-c2nccc(-c3ccc(-n4cnc5ccccc54)cc3)n2)cc1	PG9 Ab binder 15 | PG9 bind confirm 19 | PGV04 counter 14 | PG9 bind DR inactive | PGV04 binding DR inactive | PG126 binding DR inactive
CCOc1cccc(-c2nn3c(-c4ccco4)nnc3s2)c1	PG9 Ab binder 12 | PG9 bind confirm 39 | PGV04 counter 29 | PG9 bind DR inactive | PGV04 binding DR inactive | PG126 binding DR inactive
CCCCOCC1CN(CCCC)S(=O)(=O)c2c(cccc2N(C)S(=O)(=O)c2ccc(C)cc2)O1 (stereo not drawn)	none (no result: Granule exo inh, ABCB6 inh 2, VLA-4 inh)
COc1ccc2sc(-c3ccccc3OC)c(-c3ccc(SC)cc3)c2c1	none (no result: VLA-4 inh)
